Assay results: PubChem BioAssay (NCI)
The panel holds about 83,000 compounds, 20% with a hit somewhere; the sample as a whole holds those more often.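 Method: cells in 96-well plates; compound added at one concentration; 48 h incubation; percent growth measured; values under 10 scored active.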 Unmarked numbers belong to inactive results. The source made the active and inactive calls.

Legend:
Assay in all cases: NCI-60 one-dose screen, 48 h (100 = growth as untreated, 0 = no growth, -100 = all killed)
Details in all cases: 10 µM unless noted
[1] = tested on: HCT-15 colon
[2] = tested on: HT29 colon
[3] = tested on: SNB-75 CNS
[4] = tested on: U251 CNS
[5] = tested on: PC-3 prostate
[6] = tested on: SK-MEL-5 melanoma
[7] = tested on: UACC-62 melanoma
[8] = tested on: LOX IMVI melanoma
[9] = tested on: SK-MEL-28 melanoma
[10] = tested on: SNB-19 CNS

Row | SMILES | growth [1] | growth [2] | growth [3] | growth [4] | growth [5] | growth [6] | growth [7] | growth [8] | growth [9] | growth [10]
1 | COc1ccc2nc(Cl)c(/C=C/C(=O)c3ccc(NC(=O)CSc4nnc(-c5ccc(Cl)c(Cl)c5)n4-c4ccccc4)cc3)cc2c1 | 105% | 90.1% | 84.1% | 87.4% | 72.5% | 94.5% | 86.2% | 97.6% | 107% | –
2 | COc1ccc2c(c1)c(-c1nonc1-c1c[nH]c3ccc(Br)cc13)cn2C | 22.2% | 11.9% | 63.3% | 34.9% | 43.8% | 57.1% | 38.2% | 22.4% | 61% | –
3 | N#Cc1nc2c(S(=O)(=O)c3ccccc3)c(N)n(Cc3cccnc3)c2nc1C#N | 101% | 104% | 57.4% | 75.5% | 67% | 93.6% | 85.6% | 88.3% | 89.3% | –
4 | N#Cc1c(-c2ccccc2)nc2c(c(-c3ccccc3)nn2-c2ccccc2)c1-c1ccc(N2CCOCC2)cc1 | 37.3% | 52.4% | 86.9% | 65.9% | 81.7% | 98.8% | 106% | 51.6% | – | –
5 | CCn1cc(C2=C(c3cn(C)c4ncccc34)C(=O)NC2=O)c2cccnc21 | 67.6% | 72.4% | -10.8% (active) | 76.7% | 66% | 86.3% | 70% | 66.5% | 90.7% | –
6 | C=CC(C)(O)CC/C=C(\CO)C(=O)OC1C(C)OC(O[C@](C)(C=C)CC/C=C(\CO)C(=O)O[C@H]2C[C@@]3(C(=O)OC4OC(CO)C(O)C(O)C4OC4OC(C)C(OC5OC(CO)C(O)C5O)C(OC5OC(CO)C(O)C(O)C5O)C4O)C(CC2(C)C)C2=CCC4[C@@]5(C)CC[C@H](OC6OC(COC7OC(C)C(O)C(O)C7OC7OCC(O)C(O)C7O)C(O)C(O)C6NC(C)=O)C(C)(C)C5CC[C@@]4(C)[C@]2(C)C[C@H]3O)C(O)C1O (stereo partly drawn) | 66.3% | 21.5% | -34.9% (active) | -84.5% (active) | – | 74.6% | -11% (active) | -36.7% (active) | -90.3% (active) | –
7 | COc1ccc(/C(C)=C(\c2ccc(OCCN3CCCCCC3)cc2)c2ccc(OC(=O)c3ccccc3)cc2)cc1 | 12.1% | -3.62% (active) | 83.3% | 31.7% | – | 42.8% | 19.1% | -51% (active) | 54.9% | –
8 | COc1ccc(-c2cc(-c3ccc(OC)cc3)nc(NCCCNc3ccnc4cc(Cl)ccc34)n2)cc1 | -77% (active) | -59.6% (active) | 112% | – | – | 22.7% | 91.8% | -95% (active) | 37.5% | 93.3%
9 | Cc1c2cc[nH]c(=O)c2c(C)c2c1[nH]c1ccc(OC(=O)c3ccccc3)cc12 | 27.9% | 34.1% | 39.9% | 29.2% | 35.9% | -26.9% (active) | 28.5% | 13.7% | 25.2% | –
10 | O=c1[nH]c(-c2ccc(Cl)cc2)cn1-c1ccc(-n2cc(-c3ccc(Cl)cc3)[nH]c2=O)cc1 | 98.8% | 102% | 98.1% | 104% | 77.5% | 101% | 87.5% | 103% | 101% | –
11 | CCN(CC)CCCNCc1cc(-c2ccccc2)nc2cc(Cl)ccc12 | 12.1% | -17.3% (active) | 70.8% | 11.5% | 37% | -76.9% (active) | -61.3% (active) | -20.6% (active) | -92.4% (active) | –
12 | Cc1cc(F)ccc1S(=O)(=O)Nc1cc(-c2c(O)ccc3ccccc23)c(O)c2ccccc12 | 10.7% | 52.8% | 46.2% | 18.6% | 15.5% | -63.6% (active) | 2.8% (active) | 16% | 29.4% | –
13 | O=C(CCCCNC(=O)c1cc(=O)c(O)co1)Nc1ccccc1 | 49% | 98.2% | 84.9% | 92.8% | 95.9% | 98.6% | 90.1% | 45.3% | 103% | –
14 | COc1ccc(NC(=O)c2ccc(C(=O)Nc3ccc(OC)cc3OC)cc2)c(OC)c1 | 81.4% | 90% | -39.3% (active) | – | – | 96.7% | 73.8% | 71.8% | 101% | 50.9%
15 | COc1cc2c(c(OC)c1OC)C(=O)CC(c1cccc(NC(=O)c3ccccc3Br)c1)O2 (stereo not drawn) | 88.6% | 97.1% | 93.3% | 91.5% | 77.9% | 86.1% | 72.2% | 93.4% | 111% | –
16 | Cn1cc(-c2csc(-c3cn(C)c4ccc(Br)cc34)n2)c2cnccc21 | -78.6% (active) | -76.2% (active) | -93.6% (active) | -80.4% (active) | -74.9% (active) | -55.7% (active) | -78% (active) | -92.1% (active) | -96% (active) | –
17 | N/C(=N\c1nc2ccccc2s1)NC(=NC1CCCCC1)NC1CCCCC1 | 1.34% (active) | 6.19% (active) | 23.1% | – | 24.2% | -74.8% (active) | 52.8% | -100% (active) | -73.8% (active) | 4.28% (active)
18 | COc1cc(/C=C2\CN(S(=O)(=O)c3ccc(C)cc3)C/C(=C\c3cc(CN4CCCCC4)c(O)c(OC)c3)C2=O)cc(CN2CCCCC2)c1O | -86.1% (active) | -66.5% (active) | -83.9% (active) | – | -39.9% (active) | -88.9% (active) | -63.5% (active) | -74.5% (active) | -85.8% (active) | -57.7% (active)
19 | Cc1ccc(/C=C/C(=O)c2ccc(NC(=O)CSc3nc4c([nH]3)c(=O)n(C)c(=O)n4C)cc2)c(C)c1 | 70.7% | 53.3% | 18.9% | -67.5% (active) | 49.3% | 69.5% | 69.5% | 39.1% | 62.2% | –
20 | CCOC(=O)c1cn2ncnc(Oc3ccc(NC(=O)NC4CC4)c(F)c3)c2c1C | 60.4% | 110% | 91.3% | 82.5% | 87.7% | 94.9% | 86.9% | 87.7% | – | –
21 | COc1cccc(/C=C/C(=O)c2cc3c(N)c(C(=O)Nc4ccccc4C)sc3nc2C)c1 | 8.29% (active) | – | 12.8% | 7.49% (active) | 45.3% | 52.4% | 33.6% | -65.9% (active) | – | 11.4%
22 | CC1(C)CCC(S(=O)(=O)c2ccc3c(c2)/C(=N\O)c2cc(S(=O)(=O)N4CCN(c5ccc(F)cc5O)CC4)ccc2-3)CC1 | -75.1% (active) | – | -97.6% (active) | -97.7% (active) | -64.2% (active) | -93.6% (active) | -69.7% (active) | -82.6% (active) | -72.2% (active) | -72.7% (active)
23 | CN1CCCc2cc(/C=C3/SC(=S)N(CCc4ccc(O)cc4)C3=O)ccc21 | 56.7% | – | 74.1% | 94.4% | 67.5% | 92% | 71.9% | 77.3% | 88.5% | 92.9%
24 | CCCCNC1=C(OCC)C(=O)c2ccccc2C1=O | 94.3% | – | 96.1% | 99.7% | 94.4% | 91.9% | 97.5% | 68.8% | 114% | 100%
25 | COc1cc2c(/C=C3\C(=O)Nc4ccccc43)c(C(=O)O)[nH]c2cc1C | 105% | – | 66.3% | 96.4% | 79.8% | 109% | 84.3% | 92.7% | 81.6% | 113%
26 | COc1ccc(-c2cc(C(=O)N3N=C(c4ccc(N)cc4)CC3c3ccccc3)c3ccccc3n2)cc1 (stereo not drawn) | 24.6% | – | -1.79% (active) | 36.9% | 32.5% | 36.2% | 40.3% | 39.7% | 53.1% | 47.8%
27 | CC(C(=O)O)n1c(O)c(C=Nc2cccnc2)sc1=S (stereo not drawn) | 98.4% | – | 80.3% | 86.3% | 88% | 95.5% | 88.8% | 101% | 113% | 91.4%
28 | Cn1ncc2ccc(-c3nc(-c4ccccc4)[nH]c3-c3n[nH]c(=O)n3C3CC3)cc21 | 100% | – | 81.2% | 100% | 77.9% | 98.8% | 100% | 97.2% | 102% | 95.9%
29 | CNCc1cccc2c1OCCOCCN(C)C(=O)CN(C)S(=O)(=O)c1ccc(cc1)-c1cnc(N)c(n1)C(=O)N2 | 66.3% | – | -19.2% (active) | -62.3% (active) | 57.9% | 55.4% | 4.98% (active) | 10.3% | -85.8% (active) | 25.5%
30 | C/C(=N\O)C(=O)NCCCCCC(=O)Nc1ccccc1 | 101% | – | 88.2% | 98.6% | 104% | 91.7% | 94.3% | 89.7% | 114% | 99.3%
